Active and inactive are the calls of the source. A call without a number means that no potency is given here. Calls come from the whole dose curve; as a rule, active = well fitted cell-killing curve with a large enough effect in the repeat runs; inconclusive = weak or mixed curves, or effect the other way; inactive = flat fitted curve, though single readings scatter.

This experiment can be described thus: qHTS assay to identify small molecule HDAC inhibitors - cell viability counter screen (AID 1259365). Note: nearly all actives have a fitted effect of over 50% in size. The conditions noted are these: HCT-116 viability, CellTiter-Glo ATP luminescence, 2 h; series mostly up to 92.4 µM. The text has this: U.S. Tox21 Program National Center for Advancing Translational Sciences [NCATS] NIH Chemical Genomics Center [NCGC] U.S. Environmental Protection Agency [EPA] National Institutes of Environmental Health Sciences [NIEHS] National Toxicology Program [NTP] U.S. Food and Drug Administration [FDA] Tox21 Assay Overview: Histone deacetylases (HDACs) are a group of epigenetic enzymes that regulate gene expression by histone deacetylation. HDACs are capable of introducing epigenetic modifications and such aberrations contribute to the onset and progression of several human diseases, thus making HDACs a popular therapeutic target. For identifying endogenous class I/II HDAC inhibitors a homogenous, luminogenic HDAC I/II cell based assay was used to measure the relative activity of class I and II HDACs from cells. Wild type HCT-116 cells were used to screen Tox21 compound libraries for identifying class I/II HDAC inhibitors.
Tox21 Assay Protocol Summary: HCT-116 cells were dispensed at 1,500 per well in 5uL of culture medium into white solid bottom 1536-well plates (Greiner Bio-One, Monroe, NC) using a Multidrop Combi (Thermo Scientific, Waltham, MA) dispenser. The assay plates were incubated at 37 C and 5% CO2 for an overnight, and then 23nL of compounds dissolved in DMSO and positive control were transferred using a Pintool station (Wako, San Diego, CA). The assay plates were incubated at 37C and 5% CO2 for 2hr. After compound treatment, 4uL of CellTiter-Glo reagent (Promega Corporation, Madison, WI) was added to each well of the assay plates using Flying Reagent Dispenser (FRD, Aurora Discovery, San Diego, CA) and incubated the assay plates at room temperature for 30min. The luminescence signal was quantified using a ViewLux plate reader (Perkin Elmer, Shelton, CT).
For orientation: Quantitative high-throughput screening tests each substance at several concentrations.
For the compound `C[Si](C)(C)N[Si](C)(C)C`, the Potency result was “inactive”.

In the case of `Cc1ccc(C(C)C)cc1`, the Potency entry was “inactive”.

Take `O=C(NCC1CCCCN1)c1cc(OCC(F)(F)F)ccc1OCC(F)(F)F` (stereo not given): the Potency entry is “inactive”. The entry for `N#CCC(=O)O` is “inactive”; for `Cc1ccc(Cl)cc1` it is “inactive”.

`Cc1cc(C)c(O)c(C)c1`: the Potency entry was “inactive”. The entry for `COCN(COC)c1nc(N(COC)COC)nc(N(COC)COC)n1` is “inactive”; for `NCCNCCNCCN` it is “inactive”; for `COc1c2ccoc2cc2oc(=O)ccc12` it is “inactive”. To `COC(=O)CCCCC(=O)OC` belongs “inactive”; to `CCCCC(=O)O`, “inactive”. `CC/C=C(\C(=O)N[C@@H]1C(=O)N2C(C(=O)OCOC(=O)C(C)(C)C)=C(COC(N)=O)CS[C@H]12)c1csc(N)n1`: the Potency entry is “inactive”.

For `O=C(O)Cc1c[nH]c2ccccc12`, the Potency entry is “inactive”. On to `O=C1C(N(CO)C(=O)NCO)N(CO)C(=O)N1CO` (stereo not given), for which the Potency result is “inactive”. The entry for `CC(=O)OCCC(C)C` is “inactive”; for `O=[N+]([O-])c1ccccc1C(F)(F)F` it is “inactive”.

In the case of `C[n+]1ccn(CCO)c1`, the Potency entry is “inactive”. The entry for `C=C(CC(=O)O)C(=O)O` is “inactive”. The entry for `CCCCCCC(=O)O` is “inactive”; for `CC(=O)OC[C@H]1O[C@@](COC(C)=O)(O[C@H]2O[C@H](COC(C)=O)[C@@H](OC(C)=O)[C@H](OC(C)=O)[C@H]2OC(C)=O)[C@@H](OC(C)=O)[C@@H]1OC(C)=O` it is “inactive”. To `OCc1ccc(Cl)cc1Cl` belongs “inactive”; to `CC(C)(C)NC[C@H](O)COc1nsnc1N1CCOCC1`, “inactive”.

Take `CCOC(=O)c1ccc(O)cc1`: the Potency result was “inactive”. The entry for `COc1ccc2cc3[n+](cc2c1OC)CCc1cc2c(cc1-3)OCO2` is “inactive”; for `NC(=O)NC(N)=O` it is “inactive”; for `CCOC(=O)CC(=O)OCC` it is “inactive”. To `Cc1cc(CC(=O)O)n(C)c1C(=O)c1ccc(Cl)cc1` belongs “inactive”. The entry for `Cc1ncc(CO)c(CO)c1O` is “inactive”.

For `Cc1nnc(NS(=O)(=O)c2ccc(N)cc2)s1`, the Potency entry was “inactive”.

`NC1CCCCC1N` (stereo not given): the Potency entry is “inactive”.

With `CC1(C)[C@@H](O[C@H]2O[C@H](C(=O)O)[C@@H](O)[C@H](O)[C@H]2O[C@@H]2O[C@H](C(=O)O)[C@@H](O)[C@H](O)[C@H]2O)CC[C@]2(C)[C@H]3C(=O)C=C4[C@@H]5C[C@@](C)(C(=O)O)CC[C@]5(C)CC[C@@]4(C)[C@]3(C)CC[C@@H]12`, the Potency result was “inactive”. Take `CCCCCCCCC(=O)O`: the Potency entry was “inactive”. For `Cc1cccc(C)c1[N+](=O)[O-]`, the Potency entry was “inactive”. To `CCN(CC)CCNC(=O)c1ccc(N)cc1` belongs “inactive”.

For the compound `CC(COCC(C)OC(=O)c1ccccc1)OC(=O)c1ccccc1` (stereo not given), the Potency entry was “inactive”. To `Cc1ccccc1C=O` belongs “inactive”.

As to `Cc1ccc(C)c(S(=O)(=O)O)c1`, the Potency entry was “inactive”.

Regarding `O=c1c(O)c(-c2ccc(O)c(O)c2)oc2cc(O)cc(O)c12`, the Potency result was “inactive”. For the compound `OCC(CO)(CO)CO`, the Potency result was “inactive”. Take `CCCCCCCCO`: the Potency entry was “inactive”.
